High-throughput results as filed in PubChem.
Most compounds without a hit are left out; they make up all but 3.7% or so of the library.
MazEF act – activators of E. coli MazEF toxin-antitoxin RNase; activation, % at 20 µM; 350,000 compounds, 0.32% hits; FAM/BHQ RNA-DNA oligo cleavage fluorescence, 5 h; AID 504720; P0AE70; in the data active = activation above about 50%
Target sequence (P0AE70 whole entry, looked up): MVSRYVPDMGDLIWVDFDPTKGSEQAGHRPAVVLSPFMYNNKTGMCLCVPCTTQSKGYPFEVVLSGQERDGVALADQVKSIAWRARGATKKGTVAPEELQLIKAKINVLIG
Bead autofluor – flagged as autofluorescent in microsphere protease counterscreen; compound autofluorescence counterscreen, microsphere flow cytometry; active compounds read high; fluorescence intensity (test concentration not listed); 360,000 compounds, 3.1% hits; AID 624483; in the data active = fluorescence intensity above about 16000; inconclusive = no clear call, values can overlap the other calls
BoNT-F LC inh – inhibitors of Botulinum neurotoxin F light chain protease; inhibition, % at 10 µM; 360,000 compounds, 0.22% hits; Multiplex microsphere protease cleavage assay, flow cytometry; in the data active = inhibition above about 35%, passing the limit was not always enough; inconclusive = no clear call, values can overlap the other calls
BoNT-A LC inh2 – inhibitors of Botulinum neurotoxin A light chain protease. 360,000 compounds, 0.17% hits. multiplex microsphere protease substrate cleavage, flow cytometry. inhibition, % at 10 µM
Anthrax LF inh2 – blocks Bacillus anthracis lethal factor protease; 360,000 compounds, 0.12% hits; inhibition, % at 10 µM; P15917; multiplex microsphere protease cleavage assay, LF
A number is an active result; n = inactive; u = inconclusive; x = no result given. Rule as the data show it, unless noted: active = inhibition above about 30%; inconclusive = no clear call, values can overlap the other calls; inactive = below that.

SMILES | MazEF act | Bead autofluor | BoNT-F LC inh | BoNT-A LC inh2 | Anthrax LF inh2
Cc1[nH]c(=O)[nH]c(=O)c1S(=O)(=O)NCC12CC3CC(CC(C3)C1)C2 | n | 21375 | n | u | n
S=C(NN=C(C1CC1)C1CC1)Nc1ccccc1 | n | 17259 | n | n | n
CC(COC(=O)c1ccccc1)(COC(=O)c1ccccc1)/[N+]([O-])=C/c1ccccc1 | n | n | n | n | n
CC1(C(=O)Nc2ccc3c(c2)OCCO3)CCC(=O)N1CCOc1ccccc1 (centres undefined) | x | n | n | n | n
Cc1nc(N2CCOCC2)[nH]c(=O)c1CCC(C)C | n | 16493 | n | n | n
O=C(c1cc2ccccc2o1)N1CCN(S(=O)(=O)c2ccc(F)c(F)c2F)CC1 | n | x | x | x | x
CCc1nc(N2CCCC(C)C2)c2oc3ccccc3c2n1 (centres undefined) | n | n | n | n | n
COc1cc2nc(SCc3ccc(Cl)cc3Cl)n(Cc3cccs3)c(=N)c2cc1OC | n | 20638 | n | n | n
CCOC(=O)C1CCN(C(=O)c2cccc(C(=O)N3CCC(C(=O)OCC)CC3)c2)CC1 | n | 21616 | n | u | n
O=C(COc1ccccc1)n1nc(-c2ccc(Cl)cc2)nc1NCc1ccco1 | n | 21640 | n | n | n
CCOC(=O)C1CCCN(Cc2cc(Br)ccc2OC)C1 (centres undefined) | n | n | n | n | n
CN1CCN(NC(=O)c2cc([N+](=O)[O-])cc([N+](=O)[O-])c2)CC1 | n | 18837 | n | n | n
CN(CC(=O)N1CCCCCC1)S(=O)(=O)c1ccc(Br)cc1 | n | n | u | n | n
C=CCn1c(-c2cccn(Cc3ccc(Cl)cc3)c2=O)n[nH]c1=S | n | n | n | n | n
COc1ccc2nc(N3CCCC3)[nH]c2c1 | n | 24269 | n | u | n
COc1ccc(C(NC(=O)C2CCN(CCCOc3ccccc3)CC2)c2cccs2)cc1 (centres undefined) | x | n | n | n | n
CCN(CC)C(=O)C1=C(C)N(Cc2ccc(OC)cc2)C(=O)C(CC(=O)NC2CC2)C1 (centres undefined) | n | n | n | n | n
O=C(NCc1ccccc1)N[C@@H](Cc1ccccc1)C(=O)O | n | 16799 | n | u | n
COc1ccc(CCNC(=O)c2ccc(-c3ccc([N+](=O)[O-])cc3)o2)cc1OC | 59 | n | n | n | n
COc1ccc(Cn2c(SCc3cc(C)ccc3C)nc3cc(OC)c(OC)cc3c2=N)cc1 | n | n | n | n | n
CC(C)Oc1ccc(C(CC(=O)O)n2cnnn2)cc1 (centres undefined) | n | n | n | n | n
CN(CCc1ccccn1)C(=S)Nc1ccc(Cl)c(Cl)c1 | n | n | n | n | n
CCCCn1c(O)c(C(C)=NCc2ccc(F)cc2)c(=O)[nH]c1=O | n | 23819 | n | n | n
COc1ccccc1NS(=O)(=O)c1cc(NC(=O)COc2ccccc2F)ccc1N1CCOCC1 | n | n | n | n | n
COCCOC(=O)c1c(C)oc2ccc(O)c(CN3CCC(C)CC3)c12 (tested in a mixture with another compound) | n | n | n | n | n
SMILES | MazEF act | Bead autofluor | BoNT-F LC inh | BoNT-A LC inh2 | Anthrax LF inh2
CN(C)CCN(C)Cc1c2ccccc2c(CN(C)CCN(C)C)c2ccccc12 | n | n | n | 33 | n
O=C1CCCC2=C1C(c1cccs1)Nc1ccc3ncccc3c12 (centres undefined) | n | 23605 | n | u | n
COc1cc2nc(CC(C)C)n(NC(=O)c3ccccc3)c(=O)c2cc1OC | n | 22766 | n | u | n
O=S(=O)(CC(O)(c1ccccc1)c1ccccc1)CC(O)(c1ccccc1)c1ccccc1 | 69 | n | n | n | n
CC(=O)Nc1ccc(S(=O)(=O)NCCc2ccc(F)cc2)cc1 | n | 19405 | n | n | n
O=C(CNC(=O)C1CCCCC1)NC1CCCCC1 | n | n | u | n | n
Cc1ccc2nc(C3CCN(C(=O)NCc4ccccc4)CC3)[nH]c2c1 | n | 17071 | n | n | n
O=C(NCc1ccc(F)cc1)N[C@@H](Cc1ccccc1)C(=O)O | n | 22456 | n | n | n
COc1cc(C(=S)N2CCCC2)ccc1OCc1ccc(C)cc1 | n | n | u | n | n
C#CCNC(=O)C[C@@H]1C[C@@]2(C(=O)OCC)CCCC=C2N(Cc2cccc3ccccc23)C1=O | x | n | n | n | n
COc1ccc(CCNC(=O)Cn2cnc3c(cnn3-c3ccccc3Cl)c2=O)cc1OC | n | 21068 | n | n | n
CCOc1cc(NC(=S)Nc2cccc(C)c2)c(OCC)cc1NC(=O)CC(C)C | n | 22828 | n | n | n
COc1ccc(Nc2nnc(SCc3cc([N+](=O)[O-])cc4c3OCOC4)s2)cc1 | n | 23675 | n | n | n
COc1cc(NC(=O)c2noc3c2CCC3)c(OC)cc1Cl | n | 19679 | n | n | n
CCOC(=O)C1=C(C)NC2=C(C(=O)C(C(=O)OCC)C(c3ccccc3OC)C2)C1c1ccccn1 (centres undefined) | n | n | n | n | n
CCCC(=O)Nn1cnc2c(c1=O)C1(CCCC1)Cc1ccccc1-2 | n | n | n | n | n
Cc1cc(C(F)(F)F)nc(CCNC(=O)C2CCC(=O)N(Cc3cccc(F)c3)C2)n1 (centres undefined) | n | n | n | n | n
CCC(=O)Nc1ccc(NC(=O)c2ccco2)c(OC)c1 | n | n | n | n | n
O=C(O)COc1ccc(/C=N/NC(=O)c2cccc3ccccc23)cc1 | n | n | n | n | n
Cc1ccc(S(=O)(=O)CCC(=O)OCC(=O)Nc2cc(S(=O)(=O)N3CCOCC3)ccc2C)cc1 | n | x | x | x | x
COCCCNC(=O)c1ccc2c(=O)n(CC3CCCO3)c(=S)[nH]c2c1 (centres undefined) | n | 16266 | n | n | n
Cc1ccc(-n2[nH]c(=O)c3cccnc32)cc1 | n | 16502 | n | n | n
COc1ccc(C2CC(c3cccc([N+](=O)[O-])c3)=NN2/C(C)=C/C(C)=O)cc1 (centres undefined) | n | 54573 | 77 | n | n
COc1ccc(CCNC(=O)Cn2cnc3ccccc3c2=O)cc1OC | n | n | n | n | n
CCOC(=O)CN(C)Cc1cn(C)nc1-c1ccc(Oc2ccccc2)cc1 | n | n | n | n | n
SMILES | MazEF act | Bead autofluor | BoNT-F LC inh | BoNT-A LC inh2 | Anthrax LF inh2
O=C1CC(N2CCC(c3nc4ccccc4s3)CC2)C(=O)N1Cc1ccccc1 (centres undefined) | n | 23583 | n | n | n
O=C(Nc1ccc(C(=O)N2CCCC2)cc1)c1ccccc1F | n | 16849 | n | n | n
O=c1[nH]c(=O)n(Cc2ccc(F)cc2)c(O)c1C=NCCCn1ccnc1 | n | 20628 | n | n | n
CC1(C)C(C(N)=O)C(=O)NC(=O)C1C(N)=O (centres undefined) | n | n | n | n | n
O=C(C1CCCO1)N1CCN(S(=O)(=O)c2ccccc2)CC1 (centres undefined) | n | 22925 | n | n | n
O=C(NC1CCCC1)C1c2ccccc2C(=O)N1C1CCCCC1 (centres undefined) | n | 19915 | n | n | n
O=S(=O)(c1ccc(Cl)s1)N1CCC(Cc2ccccc2)CC1 | n | 23306 | n | n | n
CN1CCN(C(=O)/C(=C/c2ccccc2F)NC(=O)c2ccccc2)CC1 | n | n | n | n | n
COC(=O)c1nc(NC(=O)c2ccc(Br)cc2)n[nH]1 | n | n | n | n | n
Brc1ccc(-c2nn3c(Cc4ccccc4)nnc3s2)o1 | n | n | n | n | n
CCN(CC)c1nc2ccccc2nc1C(C#N)C(=O)NCCCOC (centres undefined) | n | n | n | n | n
